Among the data in PubChem BioAssay (EPA / NIEHS) are outcome and AC50 values, retold here.

A short description of assay [1]: ATG_M_19_CIS: Attagene CIS-FACTORIAL HepG2 Assay for M19 Transcription Factor (Internal Marker) (AID 2282939). The following applies: HepG2 Attagene CIS-FACTORIAL M19 internal marker reporter; actives raise or lower the signal. The essentials:
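Internal marker readout, fitted in both directions against DMSO, from HepG2 cells carrying transfected cis-element reporter constructs; RT-PCR and capillary electrophoresis of reporter mRNA after 24 h exposure.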

Assay [2] can be described thus: ATG_ERE_CIS: Attagene CIS-FACTORIAL HepG2 Assay for Estrogen Response Element (ERE) (AID 2282940). The following applies: HepG2 ERE cis-reporter, Attagene RNA transcript; actives raise or lower the signal. The essentials: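 After 24 h compound treatment, RNA from transfected HepG2 cells was reverse-transcribed, reporter cDNA PCR-amplified, FAM-labelled, HpaI-cut and resolved by capillary electrophoresis. ERE-driven cis reporter transcripts reflect endogenous factors; gain or loss scored against DMSO.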

Assay [3] in a line: ATG_Ets_CIS: Attagene CIS-FACTORIAL HepG2 Assay for human Erythroblast Transformation Specific (ETS) (AID 2282941). As to conditions: HepG2 ETS cis-reporter transcription, actives raise or lower the signal. The essentials:
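Bidirectional fit versus DMSO of reporter mRNA signal, detected by RT-PCR and capillary electrophoresis in HepG2 cells transiently transfected with cis-element reporters and dosed 24 h.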

Assay [4] in a line: ATG_FoxO_CIS: Attagene CIS-FACTORIAL HepG2 Assay for human Forkhead box O (FoxO) (AID 2282943). The following applies: HepG2 Attagene cis-reporter, FoxO element, mRNA; actives raise or lower the signal. The method in brief: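 24 h chemical exposure, HepG2 with transient cis-MRTU transfection. RNA extraction, oligo(dT) RT, reporter-specific PCR, primer-extension labelling, HpaI digestion, CE fragment analysis; bidirectional fit, DMSO baseline.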

A short description of assay [5]: ATG_GATA_CIS: Attagene CIS-FACTORIAL HepG2 Assay for human GATA Binding Protein (AID 2282944). The following applies: HepG2 GATA cis-element reporter, Attagene multiplex mRNA; actives raise or lower the signal. The essentials: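 Reporter transcripts from a GATA cis-regulated unit, among multiplexed reporters in transfected HepG2 cells, were measured by RT-PCR with capillary electrophoresis after 24 h dosing. Induction or loss scored relative to DMSO.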

Assay [6] in a line: ATG_GLI_CIS: Attagene CIS-FACTORIAL HepG2 Assay for human Zinc Finger Protein GLI1 (AID 2282945). As to conditions: HepG2, Attagene cis-factorial reporter mRNA, GLI element; actives raise or lower the signal. The essentials: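 HepG2 cells transiently transfected with cis-promoter multiplexed reporter units report endogenous transcription factor activity. After 24 h chemical exposure, reporter mRNA was quantified by RT-PCR, 6-FAM labelling, HpaI digestion and capillary electrophoresis, with bidirectional fitting against DMSO.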

The nature of assay [7]: ATG_GRE_CIS: Attagene CIS-FACTORIAL HepG2 Assay for human Glucocorticoid Response Elements (GRE) (AID 2282947). The following applies: HepG2 GRE cis-reporter, Attagene multiplex mRNA; actives raise or lower the signal. The method in brief:
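Cells (HepG2) bearing transfected cis-promoter reporter transcription units were treated with chemical for 24 hours. Reporter mRNA was measured via RT-PCR with capillary electrophoresis, and activity was fitted in both directions relative to DMSO.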

Assay [8] in a line: ATG_ISRE_CIS: Attagene CIS-FACTORIAL HepG2 Assay for human Interferon Regulatory Factor 1 (IRF1) binding to an Interferon-Stimulated Response Element (ISRE) (AID 2282948). The following applies: HepG2 ISRE cis-reporter (Attagene), mRNA transcription readout; actives raise or lower the signal. The essentials:
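Uses HepG2 liver cells transfected with cis-regulated reporters and measures mRNA 24 h post-dosing through RT-PCR, primer-extension labelling and capillary electrophoresis, with DMSO as negative control.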

The target of assay [9] is Hepatocyte nuclear factor 3-beta (Homo sapiens) (UniProt Q9Y261). The assay is described as follows: ATG_FoxA2_CIS: Attagene CIS-FACTORIAL HepG2 Assay for human Forkhead box A2 (FOXA2) (AID 2282942). As to conditions: HepG2 cis-reporter transcription factor activity, 24 h; actives raise or lower the signal. The method in brief:
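Readout: fluorescent reporter transcripts resolved by capillary electrophoresis after RT-PCR. Transiently transfected HepG2, 24 h compound exposure, endogenous TF activity at cis promoter elements. Gain or loss of signal fitted relative to DMSO.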

The target in assay [10] is Bile acid receptor (Homo sapiens) (UniProt Q96RI1). The assay is described as follows: ATG_IR1_CIS: Attagene CIS-FACTORIAL HepG2 Assay for human Nuclear Receptor Subfamily 1 Group H Member 4 (NR1H4), IR1 submotif (AID 2282946). As to conditions: IR1 reporter transcription, actives raise or lower the signal. The essentials:
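Readout: reporter transcript levels by RT-PCR with fluorescent capillary electrophoresis, from HepG2 cells transiently transfected with multiplexed cis-regulated reporters and dosed 24 h. Gain- or loss-of-signal fitted versus DMSO negative control.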

Structures are written as SMILES. Active and inactive are the calls of the source. Rule for the calls: active = hit-call score of the fitted dose curve at least 0.9, where 1 is the maximum; inactive = score below 0.9.

Sequence of Hepatocyte nuclear factor 3-beta (Homo sapiens) (Q9Y261 whole entry, looked up): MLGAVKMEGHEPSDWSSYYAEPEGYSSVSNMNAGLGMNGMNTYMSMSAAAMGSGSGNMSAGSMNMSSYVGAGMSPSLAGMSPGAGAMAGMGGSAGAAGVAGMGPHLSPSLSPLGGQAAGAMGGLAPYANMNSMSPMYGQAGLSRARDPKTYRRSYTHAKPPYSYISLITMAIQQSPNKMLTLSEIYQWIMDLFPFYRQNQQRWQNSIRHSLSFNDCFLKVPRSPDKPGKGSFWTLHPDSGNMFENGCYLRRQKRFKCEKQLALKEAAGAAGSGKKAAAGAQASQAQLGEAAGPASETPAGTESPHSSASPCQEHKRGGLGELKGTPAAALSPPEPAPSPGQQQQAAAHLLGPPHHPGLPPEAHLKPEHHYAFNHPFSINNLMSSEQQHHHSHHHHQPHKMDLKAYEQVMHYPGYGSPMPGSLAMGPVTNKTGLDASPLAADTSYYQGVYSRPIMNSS
Sequence of Bile acid receptor (Homo sapiens) (Q96RI1 whole entry, looked up): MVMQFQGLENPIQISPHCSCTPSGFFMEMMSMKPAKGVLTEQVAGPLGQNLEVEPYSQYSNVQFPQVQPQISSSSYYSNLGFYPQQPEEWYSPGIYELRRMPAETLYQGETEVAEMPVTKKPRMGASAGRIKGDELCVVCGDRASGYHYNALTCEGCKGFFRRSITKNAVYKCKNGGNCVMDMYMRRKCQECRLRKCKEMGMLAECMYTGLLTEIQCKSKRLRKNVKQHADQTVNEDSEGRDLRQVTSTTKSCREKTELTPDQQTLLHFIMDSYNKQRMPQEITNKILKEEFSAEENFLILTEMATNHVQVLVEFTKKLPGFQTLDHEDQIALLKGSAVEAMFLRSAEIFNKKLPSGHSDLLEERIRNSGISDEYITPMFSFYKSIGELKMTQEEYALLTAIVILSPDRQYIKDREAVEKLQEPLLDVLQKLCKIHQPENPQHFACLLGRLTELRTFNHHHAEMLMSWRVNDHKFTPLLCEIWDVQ

Consider `N#Cc1ccncc1`, for which the call in assay [1], in assay [2], in assay [3], in [4], in assay [5] and in [6] was inactive. For the same compound, the result in assay [7] and in [8] was inactive.
A word on the AC50: it is the midpoint of the concentration-response curve, whichever way the signal moves. Turning to `CCC[CH2][Sn]([CH2]CCC)([CH2]CCC)[CH2]CCC`, the compound was called inactive in assay [1], in [3], in assay [9], in assay [4], in assay [5] and in assay [6]. In [7], the outcome was inactive. Also, the AC50 in assay [10] is 0.378 µM (active); in assay [8], 11.1 µM (active).
Take `C1CCC(C2CCCCC2)CC1`: the result in assay [1], in [2], in [3], in assay [4], in assay [5] and in assay [6] was inactive. Moreover, the call in [10] and in assay [8] was inactive.
`CCOC(=O)OC1=C(c2cc(C)ccc2C)C(=O)NC12CCC(OC)CC2` (centres undefined): the outcome in assay [1], in assay [2], in assay [3], in assay [4], in assay [5] and in [6] was inactive. For the same compound, the result in [10], in assay [7] and in assay [8] was inactive.
Regarding `COP(=S)(OC)Oc1cc(Cl)c(I)cc1Cl`, the compound was called inactive in [1], in assay [9], in [6] and in assay [10]. The AC50 was 39.9 µM (active) in [3]; 41.8 µM (active) in assay [4]; 46.2 µM (active) in assay [5]; 58.1 µM (active) in assay [7]; 48.7 µM (active) in [8].
Take `Cl[C@H]1OCCO[C@@H]1Cl`: the compound was called inactive in assay [1], in [3], in assay [9], in assay [4], in assay [5] and in [6]. Also, the call in assay [10] was inactive.
As to `CCC(C)(C#N)N=NC(C)(C#N)CC` (centres undefined), the outcome in [1], in assay [2], in assay [3], in assay [4], in assay [5] and in [6] was inactive. In assay [8], the compound was called inactive.
Turning to `COc1ccc([N+](=O)[O-])cc1O`, the call in [1], in assay [2], in assay [3], in [4], in [5] and in assay [6] was inactive. The call in [10] and in [7] was inactive.
As for `C=CC(=O)OCC(COC(=O)C=C)(COC(=O)C=C)COC(=O)C=C`, the compound was classed as inactive in [1], in [2], in [5] and in assay [6]. Further, the AC50 in assay [3] is 33.4 µM (active); in assay [4] it was 8.71 µM (active); in assay [10], 12.2 µM (active); in assay [8] it was 5.34 µM (active).
Turning to `COC(F)(C(F)(F)C(F)(F)F)C(F)(C(F)(F)F)C(F)(F)F` (centres undefined), the compound was called inactive in [1], in assay [2], in assay [3], in assay [4], in [5] and in assay [6]. Besides, the result in assay [10], in assay [7] and in [8] was inactive.
Consider `O=C(Cc1ccccc1)OCCc1ccccc1`, for which the compound was called inactive in [1], in [2], in assay [3], in assay [4], in assay [5] and in [6]. Also, the result in assay [7] and in assay [8] was inactive.
As for `N#Cc1ccccc1Cl`, the compound was called inactive in [1], in [3], in assay [9], in [4], in assay [5] and in [6]. For the same compound, the call in assay [10], in assay [7] and in assay [8] was inactive.
Turning to `CC1(C)COP(Oc2ccccc2)OC1`, the outcome in assay [1], in assay [3], in assay [9], in assay [4], in assay [5] and in [6] was inactive. In addition, the compound was called inactive in [10] and in assay [7].
`Cc1cc(Cl)ccc1O`: the call in assay [1], in [3], in [9], in assay [4], in assay [5] and in [6] was inactive. For the same compound, the outcome in assay [10], in assay [7] and in assay [8] was inactive.
Turning to `CCCCOC(=O)COC(=O)c1ccccc1C(=O)OCCCC`, the call in [1], in assay [2], in assay [3], in [4], in [5] and in assay [6] was inactive. Moreover, the compound was called inactive in [7].
In the case of `C=C(C)C(=O)OCCCCOC(=O)C(=C)C`, the result in assay [1], in [2], in assay [3], in [4], in [5] and in assay [6] was inactive. Further, the outcome in assay [7] and in [8] was inactive.
Consider `c1cc[c]([Sb]([c]2ccccc2)[c]2ccccc2)cc1`, for which the compound was classed as inactive in [1], in assay [3], in [9], in assay [4], in assay [5] and in assay [6]. The result in [10] and in assay [7] was inactive.
With `Cc1cccc(OP(=O)(Oc2cccc(C)c2)Oc2cccc(C)c2)c1`, the result in [1], in assay [3], in assay [9], in [4], in [5] and in assay [6] was inactive. In addition, the outcome in assay [10], in [7] and in assay [8] was inactive.
For the compound `ClCc1ccccc1Cl`, the outcome in [1], in assay [3], in assay [9], in assay [4], in assay [5] and in assay [6] was inactive. In addition, the call in [10] and in [8] was inactive. Besides, the AC50 in [7] was 100 µM (active).
For `OCC(c1ccc(Cl)cc1)c1ccc(Cl)cc1`, the AC50 is 48.5 µM (active) in assay [1]; 52.8 µM (active) in assay [5]; 61.5 µM (active) in assay [6]; 49.9 µM (active) in [10]; 54.6 µM (active) in assay [8]. Also, the outcome in assay [2], in [3], in assay [4] and in assay [7] was inactive.
Consider `Clc1cnc(Oc2ccc(Oc3ncc(Cl)cc3Cl)cc2)c(Cl)c1`, for which the compound was called inactive in [1], in assay [3], in [9], in [4], in [5] and in [6]. Moreover, the call in [10], in assay [7] and in [8] was inactive.
Regarding `Cc1ccc(OP(=O)(Oc2ccc(C)cc2C)Oc2ccc(C)cc2C)c(C)c1`, the compound was called inactive in assay [1], in [3], in assay [4], in [5], in assay [10] and in assay [7]. Moreover, the AC50 was 5.48 µM (active) in assay [2] and 25.7 µM (active) in assay [6].
Regarding `CN(N=O)C(N)=O`, the compound was classed as inactive in [1], in assay [3], in assay [9], in assay [4], in assay [5] and in assay [6]. The result in assay [10], in assay [7] and in [8] was inactive.
Regarding `CCOP(=S)(OCC)O/N=C(\C#N)c1ccccc1`, the compound was classed as inactive in [1], in assay [3], in assay [9], in assay [4], in [5] and in [6]. Also, the compound was classed as inactive in assay [10] and in [7].
In the case of `CCOP(=S)(OCC)OP(=S)(OCC)OCC`, the result in assay [1], in assay [3], in [9], in [4], in assay [5] and in assay [6] was inactive. The compound was called inactive in [10], in assay [7] and in assay [8].
On to `Oc1cc(Cl)c(Cl)cc1Cl`, for which the result in assay [1], in assay [3], in assay [9], in [4], in assay [5] and in [6] was inactive.
With `CC1CC(=O)O1` (centres undefined), the result in [1], in [3], in assay [9], in assay [4], in assay [5] and in [6] was inactive. Moreover, the call in assay [10], in [7] and in assay [8] was inactive.
